# Experimental data: the supplement of paper PMC9254222
# In all, about 1,100 compounds were measured (“Wnt reporter firefly/Renilla luciferase ratio relative to plate median”: median about 1.1, highest 2% from about 1.6 on). Many of the other results were omitted from the sample, so the highest values are more common in it than they were.
# System: HEK293T (UBE3A T485A transfected, BAR Wnt reporter)
# Assay: Wnt reporter firefly/Renilla luciferase ratio relative to plate median (fold (linear ratio)); higher = more Wnt/beta-catenin reporter activation
# Details: 24 h
# Summary of the method: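 HEK293T cells were seeded at 4500 cells/well in white 384-well plates and grown in DMEM with 10% FBS at 37°C and 5% CO2. The cells were transfected using Fugene 6 with a BAR firefly luciferase Wnt reporter, TK-Renilla and an expression plasmid, and four hours later robots added the chemicals at 0.01–100 uM for 24 h before a Dual-Glo luciferase readout. Wnt activity was taken as the firefly/Renilla ratio and cell health as raw Renilla, each median-centred per plate. Values are averages of four biological replicates.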
SMILES,Wnt reporter firefly/Renilla luciferase ratio (concentration: 0.01 uM),Wnt reporter firefly/Renilla luciferase ratio (concentration: 0.1 uM),Wnt reporter firefly/Renilla luciferase ratio (concentration: 1 uM),Wnt reporter firefly/Renilla luciferase ratio (concentration: 10 uM),Wnt reporter firefly/Renilla luciferase ratio (concentration: 100 uM)
COP(=O)(OC)OC=C(Cl)Cl [Dichlorvos],1.2,1.67,1.4,1.34,1.21
CC(COc1ccc(Oc2ccccc2)cc1)Oc1ccccn1 (stereo not drawn) [Pyriproxyfen],1.12,0.977,1.04,1.03,0.55
c1ccc(N=Nc2ccccc2)cc1 [Azobenzene],,1.35,1.05,1.38,1.1
O=C(O)C(F)(F)C(F)(F)C(F)(F)C(F)(F)C(F)(F)C(F)(F)F [Perfluoroheptanoic acid],,0.82,1.02,0.932,0.483
CNC(=S)[S-].O.O.O.[Na+] [Metam-sodium hydrate],0.905,0.921,0.977,1.06,1.1
CC(C)(C)C(O)(CCc1ccc(Cl)cc1)Cn1cncn1 (stereo not drawn) [Tebuconazole],,1.04,0.915,0.972,0.461
O=[N+]([O-])c1cc(C(F)(F)F)c(Cl)c([N+](=O)[O-])c1Nc1ncc(C(F)(F)F)cc1Cl [Fluazinam],0.902,0.969,1.24,0.338,
Cc1ccc([N+](=O)[O-])cc1 [4-Nitrotoluene],,0.766,0.567,0.741,0.771
CCC(C)c1cc([N+](=O)[O-])cc([N+](=O)[O-])c1O (stereo not drawn) [Dinoseb],,0.797,0.806,0.929,
CCCOC/C(=N\c1ccc(Cl)cc1C(F)(F)F)n1ccnc1 [Triflumizole],1.29,1.65,1.53,1.91,1.72
COP(=S)(OC)SCn1nnc2ccccc2c1=O [Azinphos-methyl],1.01,0.911,0.978,0.89,0.837
Cc1cc(N=Nc2ccccc2C)ccc1N [2-Amino-5-azotoluene],,1.18,0.968,1.06,0.582
C=C(C)C(=O)[O][Sn]([CH2]CCC)([CH2]CCC)[CH2]CCC [Tributyltin methacrylate],,0.639,0.638,0.679,
CN(C)C(=S)SSC(=S)N(C)C [Thiram],1.62,1.39,1.06,1.24,
C#CCOS(=O)OC1CCCCC1Oc1ccc(C(C)(C)C)cc1 (stereo not drawn) [Propargite],1.24,1.16,1.02,0.934,0.259
CN(C)C(=S)[S-].[Na+] [Sodium dimethyldithiocarbamate],,1.22,0.816,0.751,0.926
CCC(CC)Nc1c([N+](=O)[O-])cc(C)c(C)c1[N+](=O)[O-] [Pendimethalin],0.882,0.866,0.946,0.92,1.08
